The structures appear in SMILES notation. Hit rate of the full screen: of about 68,000 compounds, about 2,700 (4%) showed an effect of 50% or more. Many of the other results were omitted from the sample, so strong results are more common in it than they were.

For the experiment, the system named is Plasmodium berghei. In words: Screen against P. berghei liver stage (PbLuc), transformed with Luciferase, at 2uM. It counts as functional, HepG2. The conditions noted are these: tested at 2 uM.
Turning to `Cc1noc(C)c1C(=O)N1CCC(n2cccn2)CC1`, the INHIBITION is given as 61.52%.
In the case of `OCc1n[nH]c(-c2ccc(F)cc2)n1`, the INHIBITION is 27.8%.
Next, `Cc1oc(C(=O)O)cc1S(=O)(=O)Nc1ccc(Cl)c(Cl)c1`: 16.79%; `Cc1ccn2c(=O)cc(CSCC(=O)Nc3nnc(C(C)C)s3)nc2c1`: 4.89%.
With `CC[C@@H]1N(Cc2ccccn2)CCC[C@]12CCC(=O)N2CCOC` the figure was 51.05%; with `CCc1oc(C(=O)NC(C)Cc2cnccn2)cc1CN1CCCC1` (stereo unspecified), 12.11%; with `Cc1cc(C)n(CC2(CNC(=O)C(c3ccccc3F)N(C)C)CC2)n1` (stereo unspecified), 55.85%.
With `O=C1NCCN2CCN(C(=O)NCCc3ccccc3)CC12` (stereo unspecified) the figure was 33.48%; with `CC(O)c1cnn(-c2ccccc2)c1` (stereo unspecified), 23.06%; with `CCOc1ccc(S(=O)(=O)N(CCOC)Cc2ccoc2)cc1F`, 21.37%.
On to `COc1ccc(NC(=O)N2CCCC2c2ccco2)cc1OC` (stereo unspecified), for which the INHIBITION is listed as -28.88%.
Consider `COC(=O)c1cccn1C1CCN(CCN2C(=O)CCC2=O)CC1`, for which the INHIBITION is 31.46%.
Take `O=C(Nc1cc(-c2ccccc2)on1)N1CC[C@H](O)C1`: the INHIBITION stood at -9.71%.
For the molecule `CN1C(=O)CCCC12CCCN(Cc1nccs1)C2` (stereo unspecified), the INHIBITION is listed as 20.2%.
With `COc1ccsc1C(=O)Nc1cc(CN2CCOCC2)ccc1C` the figure was 37.63%.
Next, `CC1CCN(S(=O)(=O)N2CCCC(c3cccc(C(=O)O)c3)C2)CC1` (stereo unspecified): -18.41%; `CCn1cc(NC(=O)C2CCN(Cc3noc(C4CC4)n3)CC2)cn1`: 66.2%; `CC(C)c1sc(Cl)nc1C(=O)N1CCN(c2ccccn2)CC1`: 20.42%.
For the molecule `O=C1CC[C@@H](C(=O)N2CCC(Cn3cc(C4CCCCC4)nn3)CC2)N1`, the INHIBITION worked out at 17.61%.
Consider `Cc1ccc([C@@H]2CN(C(=O)c3cc[nH]c3)C[C@H]2NC(=O)C2CC2)cc1`, for which the INHIBITION was -12.67%.
Regarding `COc1cc(NC(=O)c2ccc(CN3CC[C@H](O)C3)cc2)cc(OC)c1`, the INHIBITION is reported as 20.71%.
Next, `c1cncc(COCC2CN(Cc3cccnc3)Cc3ccnn3C2)c1` (stereo unspecified): 56.78%.
Take `CSc1nccc(N2CCN(C)C3(CCC(=O)N(CC4CC4)CC3)C2)n1` (stereo unspecified): the INHIBITION amounted to 55.4%.
Regarding `CNc1ncc(CN(C)C(=O)CCc2[nH]nc3c2CCCC3)cn1`, the INHIBITION was 50.57%.
Turning to `CC(c1nc(C(C)(C)C)no1)S(=O)(=O)CC(=O)N1CCCC1` (stereo unspecified), the INHIBITION is reported as -3.22%.
As for `CNC(=O)CCN(C)CC1(c2ccc(Br)cc2)CC1`, the INHIBITION is reported as -43.52%.
For the molecule `CC(C)c1nc(C2CCCN2Cc2nccn2CC(F)(F)F)no1` (stereo unspecified), the INHIBITION was -20.05%.
As to `Cc1cnc(N2CCC3(CC(=O)N(Cc4csc(C)n4)C3)C2)nc1` (stereo unspecified), the INHIBITION turned out to be 25.43%.
With `COCCN(Cc1ccc(C)o1)C(=O)Nc1ncc(C)s1` the figure was 62.51%; with `CSCC(=O)N1CCCN(c2ccccc2C)CC1`, 2.91%; with `COc1cccc(-c2ncc(CN3C[C@H]4CC[C@@H](C3)N(C)C4=O)s2)c1`, 38.87%.
In the case of `CCn1ncc2[nH]c(-c3cc(OC)c(OC)cc3OC)nc21`, the INHIBITION is 13.04%.
With `Cc1ccc(CNC(=O)NC(C)Cn2cccn2)cn1` (stereo unspecified) the figure was 49.01%; with `COc1ccc(OC)c(-c2nc(CN(C)Cc3nncn3C)c(C)o2)c1`, -5.6%; with `COc1ccc(CN2CCN(C(=O)c3ccc(C)n3C)CC2)cc1`, -10.64%.
For `Cc1ccnn1CC(=O)N(C)Cc1ccc(-n2cccn2)cc1`, the INHIBITION amounted to 18.76%.
As for `O=C(O)C1(Cc2ccc(F)cc2F)CCCN(Cc2ccncc2)C1` (stereo unspecified), the INHIBITION was found to be 43.57%.
With `CCN(CC)C(=O)[C@@H]1C[C@@H](N)CN1C(=O)c1cc2c([nH]c1=O)CCC2` the figure was 56.16%; with `O=C1CCN(C(=O)C2(c3ccc(F)cc3)CCCCC2)CCN1`, -41.64%.
With `CN(C)c1nccc(C2CN(S(C)(=O)=O)C2)n1` the figure was 40.78%; with `COc1cc(OCC(=O)NCCc2ccccc2)cc(OC)c1OC`, 28.85%.
On to `Nc1nc(CN2CCN(c3nccs3)CC2)cs1`, for which the INHIBITION was -4.26%.
Turning to `CCCc1nnc(C(=O)N(C)Cc2cnc3ccccn23)o1`, the INHIBITION is -2.89%.
Next, `Cc1ccc(C2(O)CCN(C(=O)CCn3ccc(=O)[nH]c3=O)CC2)nc1`: -3.56%.
On to `Cc1cnn(CC2CCCN2C(=O)c2ccc(C(N)=O)cn2)c1` (stereo unspecified), for which the INHIBITION is recorded as 40.29%.
Consider `COCCOCC(=O)N1C[C@@H]2CC[C@H]1CN(C1Cc3ccccc3C1)C2`, for which the INHIBITION turned out to be 61.82%.
With `Fc1ccc2[nH]c(C3CCCN3CCc3ccccn3)nc2c1` (stereo unspecified) the figure was -55.56%; with `COc1cc(N2CCN(Cc3ccsc3)C(CCO)C2)nc(N)n1` (stereo unspecified), 39.92%; with `CN(C)CCN1CCC2(CCCN(C(=O)C3CCC3)C2)CC1`, -9.47%.
Regarding `CC(c1ncc(-c2ccccc2)o1)N1CCN(C(=O)C(C)(C)C)CC1` (stereo unspecified), the INHIBITION is listed as -18.71%.
As for `COCCN(Cc1ccc(C)o1)C(=O)Nc1nnc2ccccn12`, the INHIBITION is listed as 33.9%.
Turning to `Cc1csc(C2CCCN(C(=O)Cn3ccccc3=O)C2)n1` (stereo unspecified), the INHIBITION was found to be 42.29%.
Take `Cc1cnc(CN(C)Cc2cccc(OC(F)(F)F)c2)cn1`: the INHIBITION came out at 8.59%.
With `CC(C)c1nc(CN(C)C2CCN(Cc3nnc(C4CC4)o3)C2)no1` (stereo unspecified) the figure was 37.9%.
With `N#Cc1ccc(NCc2cccc(COC3CCOCC3)c2)nc1`, the INHIBITION turned out to be 66.24%.
For `CC(C)N1CCCn2nc(C(=O)NCCc3ccccn3)cc2C1`, the INHIBITION was -31.6%.
With `O=C(CN1C=Nc2ccccc2S1(=O)=O)NCc1ccccc1F` the figure was 68.24%.
With `CCCn1cnnc1CN(C)C(=O)C1CCC(=O)N(C2CCCC2)C1` (stereo unspecified) the figure was 31.35%; with `COc1cccc(OCC2CCCN(C(=O)Cc3cccc(O)c3)C2)c1` (stereo unspecified), 79.21%; with `OC(COCc1ccccc1)CSc1nnc2ccccn12` (stereo unspecified), 2.9%.
Take `CCn1ncc2c1CCCC2NCc1ccc(OC)c(F)c1` (stereo unspecified): the INHIBITION was 57.81%.
Take `COc1ccc2c(c1)OCC(CNC(=O)c1cc[nH]c1C)C2` (stereo unspecified): the INHIBITION stood at 23.79%.
Next, `COc1ncc(NCc2ccc(C#N)cc2)cc1C(N)=O`: 63.31%.
Next, `CNC(=O)c1cccc(CNC(C)c2cc(C)ccc2OC(F)F)c1` (stereo unspecified): 25.55%; `Cc1ccc(S(=O)(=O)N2CCC(Oc3cccnn3)CC2)c(C)c1`: 71.06%; `CC(C)c1noc(-c2ccc(NCCCN3CCCC(O)C3)nc2)n1` (stereo unspecified): 22.57%.
As for `COc1cccc(S(=O)(=O)NC(=O)CC2CCCC2)c1`, the INHIBITION is 14.02%.
With `CCN1CCN(C(=O)c2[nH]c3ccccc3c2Cl)[C@H]2CS(=O)(=O)C[C@H]21` the figure was 25.65%; with `CN(Cc1ccco1)[C@@H]1CN(Cc2cccnc2)C[C@@H]2CCCO[C@@H]21`, 29.36%; with `CCOCc1nc2c(c(N3CCCn4nc(C)cc4C3)n1)CCNCC2`, -31.55%.
`c1cncc(N2CCOCC3(CCCN(Cc4cccs4)C3)C2)c1` (stereo unspecified): the INHIBITION is -26.24%.
Consider `COC(=O)CCNC(=O)c1cnc(Cc2ccc(F)cc2)s1`, for which the INHIBITION turned out to be -9.47%.
Next, `Cc1nsc(C(=O)NCCc2ccccc2)n1`: -7.16%; `CC(OCC1CC1)C(=O)N1CCCN(Cc2cnn(C)c2)CC1` (stereo unspecified): 47.12%.
Next, `NC(=O)N1CCc2ncc(CNC(=O)CC3CC3)n2CC1`: 25.08%; `Cc1nnc(NCc2cccnc2N(C)C)c(C#N)c1C`: 53.03%.
Next, `CSCC(=O)Nc1cccc(Oc2ccccn2)c1`: -7.6%; `c1ccc(-c2nc(CN3CCOC(Cn4cncn4)C3)cs2)cc1` (stereo unspecified): 31.57%.
For `COc1ccc(OCc2cc(C(=O)N3CCC(O)CC3)n[nH]2)c(Cl)c1`, the INHIBITION was determined as 8.57%.
With `COc1ccc(-c2nnc(SC(C)C(N)=O)[nH]2)c(OC)c1` (stereo unspecified) the figure was -61.3%.
With `CN(C)[C@H]1CCCCN(C(=O)c2cccc(-c3cccc(F)c3)c2)C1`, the INHIBITION is 36.79%.
With `COc1ccc(F)cc1S(=O)(=O)N1CCC(Oc2ccc(Cl)cn2)CC1` the figure was 54.73%.
`O=C(NCCc1ccccn1)[C@@]12CCO[C@@H]1CCN(CC1CC1)C2`: the INHIBITION came out at 51.81%.
Next, `Cc1ocnc1C(=O)N1CC[C@@H](O)[C@@H](O)[C@H](N2CCC(F)(F)CC2)C1`: 7.4%; `COCCNC(=O)C1CCCN(c2ccc3nncn3n2)C1` (stereo unspecified): -56.23%.
Next, `O=C(NCC1CCCCC1)N1C[C@@H]2C[C@@H]1CN2`: -3.1%; `Cn1cc(N2C(=O)CC[C@@H]3[C@H]2CCN3CC2CCOCC2)cn1`: 50.17%; `CN(CCn1ccnc1-c1ccccn1)S(C)(=O)=O`: 35.52%.
Next, `c1ccc2oc(CCCN3CCOC(Cn4cncn4)C3)nc2c1` (stereo unspecified): 53.11%; `O=C(O)c1cc(S(=O)(=O)Nc2cccc3c2OCCO3)c(Cl)cc1F`: -47.76%; `O=C(NCC1CCN(Cc2ccsc2)CC1)NC1CC1`: -18.04%.
For the molecule `CCc1nccn1C1CCCN(C(=O)c2ccnc(C)n2)C1` (stereo unspecified), the INHIBITION was 20.53%.
For the molecule `O=C(C1CCOC1)N1CCN(Cc2ccncc2)c2ncccc2C1` (stereo unspecified), the INHIBITION came to 31.08%.
`CC(C)Nc1cccc(CC2CCN(C)C2)n1` (stereo unspecified): the INHIBITION was -5.42%.
With `O=C(Nc1cccc(CNCc2cccs2)c1)C1CCCC1` the figure was -5.15%; with `CCCc1cc(C(=O)N(C)Cc2ccc(OC)c3ncccc23)n(C)n1`, 58.56%.
On to `CC(C)NC(=O)[C@H]1C[C@@H]2[C@@H](C1)OCCN2Cc1cccs1`, for which the INHIBITION was 29.43%.
With `C=C/C=c1\c(=C/C)oc2c(NCc3ccccc3)nc(CC)nc12` the figure was 17.42%; with `Cc1cc(C)c2nc(CN3CCC(CN)CC3)cc(O)c2c1`, 51.19%; with `CC(C)(C)NC(=O)c1cccc(CN2CCS(=O)(=O)CC2)c1`, 12.32%.
With `CC(=O)c1c(C)nn(S(=O)(=O)c2ccc(Cl)cc2)c1C` the figure was 11.8%; with `CCCc1nc(C)cc(N2CCNC(C(=O)NCc3cccnc3)C2)n1` (stereo unspecified), 19.81%; with `CCCNC(=O)CN1CCN(Cc2csc(C(C)(C)C)n2)CC1`, 22.1%.
Next, `c1cncc(-c2noc(C3CN(Cc4cccs4)C3)n2)c1`: 51.71%; `c1ccc(C[C@H]2CN(C3CCOCC3)CC[C@H]2OCC2CC2)cc1`: -22.32%; `COc1ccc(CNC[C@H]2COCc3nc4cccnc4n32)cn1`: -8.63%.

The values are drawn from ChEMBL document CHEMBL4513216, “Probing the Open Global Health Chemical Diversity Library for Multistage-Active Starting Points for Next-Generation Antimalarials” (ACS Infect Dis, 2020).
